# According to PubChem BioAssay (EPA / NIEHS):
# Several values for one entry are separate records, joined by “and”; a condition that tells them apart may be missing. Equal entries are not always repeated. Inconclusive results are not listed. Where a structure was tested more than once in an assay, its records may differ in their call. Activity calls are given as the source filed them. Rule for the calls, unless noted: active = hit-call score of the fitted dose curve at least 0.9, where 1 is the maximum; inactive = score below 0.9.
# How the values were obtained:
# [1] = molecular target: Nuclear respiratory factor 1 (Homo sapiens) (UniProt Q16656); assay: ATG_NRF1_CIS: Attagene CIS-FACTORIAL HepG2 Assay for human Nuclear Respiratory Factor 1 (NRF1) Orphan Gene (AID 2282987); details: HepG2 NRF1 cis-element reporter, Attagene multiplex; actives raise or lower the signal
# Nuclear respiratory factor 1 (Homo sapiens), sequence (Q16656 whole entry, looked up, the tested form may be a part): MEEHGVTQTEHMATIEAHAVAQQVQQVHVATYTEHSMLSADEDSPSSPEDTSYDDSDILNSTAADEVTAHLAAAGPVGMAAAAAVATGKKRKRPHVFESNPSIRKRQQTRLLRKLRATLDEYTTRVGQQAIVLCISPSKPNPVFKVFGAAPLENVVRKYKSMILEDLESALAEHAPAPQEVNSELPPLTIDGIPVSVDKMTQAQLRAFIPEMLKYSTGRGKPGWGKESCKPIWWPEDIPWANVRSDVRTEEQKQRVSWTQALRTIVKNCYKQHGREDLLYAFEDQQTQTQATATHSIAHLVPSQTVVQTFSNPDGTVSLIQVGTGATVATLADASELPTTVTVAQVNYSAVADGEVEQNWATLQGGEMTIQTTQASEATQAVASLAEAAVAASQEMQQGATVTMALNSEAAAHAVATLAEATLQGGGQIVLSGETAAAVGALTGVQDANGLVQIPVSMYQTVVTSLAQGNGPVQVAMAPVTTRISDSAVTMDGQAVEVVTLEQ
# Outline: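 Cells (HepG2, transient MRTU transfection) are exposed to compound for 24 h, then RNA isolated and reporter mRNA amplified and fluorescently labelled. Fragments are separated by capillary electrophoresis; signal change is fitted bidirectionally relative to DMSO.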
# [2] = molecular target: Myc proto-oncogene protein (Homo sapiens) (UniProt P01106); assay: ATG_Myc_CIS: Attagene CIS-FACTORIAL HepG2 Assay for human Myelocytomatosis (Myc) Proto-Oncogene Transcription Factor (AID 2282990); details: HepG2, Attagene cis-reporter transcription factor activity; actives raise or lower the signal
# Myc proto-oncogene protein (Homo sapiens), sequence (P01106 whole entry, looked up, the tested form may be a part): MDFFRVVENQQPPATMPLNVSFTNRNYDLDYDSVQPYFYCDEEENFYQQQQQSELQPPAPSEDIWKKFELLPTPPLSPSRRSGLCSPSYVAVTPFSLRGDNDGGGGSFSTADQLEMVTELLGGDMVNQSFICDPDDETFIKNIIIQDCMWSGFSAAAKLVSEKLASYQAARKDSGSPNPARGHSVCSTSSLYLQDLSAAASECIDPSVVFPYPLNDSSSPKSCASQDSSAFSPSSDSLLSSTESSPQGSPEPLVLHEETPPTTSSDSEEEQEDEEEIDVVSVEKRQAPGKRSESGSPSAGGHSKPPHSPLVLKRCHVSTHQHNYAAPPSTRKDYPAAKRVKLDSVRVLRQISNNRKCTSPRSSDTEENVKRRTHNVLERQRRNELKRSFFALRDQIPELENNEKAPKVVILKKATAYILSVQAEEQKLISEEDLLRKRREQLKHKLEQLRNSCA
# Outline: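 After 24 h chemical treatment of HepG2 cells carrying multiplexed cis-regulated reporter constructs, reporter transcripts quantified by RT-PCR and capillary electrophoresis of fluorescent fragments. Gain or loss fitted against DMSO baseline.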
# [3] = ATG_NF_kB_CIS: Attagene CIS-FACTORIAL HepG2 Assay for human Nuclear Factor Kappa B (NF-kB) (AID 2282991); details: HepG2 Attagene cis-factorial NF-kB reporter mRNA; actives raise or lower the signal
# Outline: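 Measures mRNA induction of an NF-kB-responsive cis-element reporter in HepG2 cells transfected with multiple reporter units, sampled 24 h post-dosing; quantified by fluorescence after RT-PCR and capillary electrophoresis, fitted for activation or inhibition against DMSO.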
# [4] = ATG_Oct_MLP_CIS: Attagene CIS-FACTORIAL HepG2 Assay for human Octamer-Binding Transcription Factor (Oct) (AID 2282993); details: HepG2 Attagene cis-factorial Oct reporter, mRNA; actives raise or lower the signal
# Outline: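 HepG2, transient MRTU transfection, cis promoter elements; 24 h dosing; RT-PCR/CE fluorescence read-out of reporter mRNA; fit both directions vs DMSO.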
# [5] = molecular target: Cellular tumor antigen p53 (Homo sapiens) (UniProt P04637); assay: ATG_p53_CIS: Attagene CIS-FACTORIAL HepG2 Assay for human p53 Transcription Factor (AID 2282994); details: HepG2 p53 cis-element reporter, Attagene mRNA; actives raise or lower the signal
# Cellular tumor antigen p53 (Homo sapiens), sequence (P04637 whole entry, looked up): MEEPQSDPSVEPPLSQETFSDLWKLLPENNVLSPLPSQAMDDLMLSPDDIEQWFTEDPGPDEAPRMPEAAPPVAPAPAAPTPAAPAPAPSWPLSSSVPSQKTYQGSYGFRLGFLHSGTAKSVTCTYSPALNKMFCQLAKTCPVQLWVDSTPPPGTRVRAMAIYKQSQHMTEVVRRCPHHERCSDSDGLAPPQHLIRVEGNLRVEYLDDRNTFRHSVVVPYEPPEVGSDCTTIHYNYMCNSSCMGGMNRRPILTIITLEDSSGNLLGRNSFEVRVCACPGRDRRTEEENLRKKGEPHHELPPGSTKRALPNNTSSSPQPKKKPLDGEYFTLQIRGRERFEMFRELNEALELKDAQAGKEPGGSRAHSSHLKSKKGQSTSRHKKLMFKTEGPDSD
# Outline: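 HepG2, transient MRTU transfection (cis promoter elements, endogenous TFs); 24 h dosing; RNA isolation, RT-PCR, 6-FAM primer extension, HpaI digest, CE fluorescence; bidirectional fit vs DMSO.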
# [6] = molecular target: human Peroxisome Proliferator-activated Receptor alpha (PPARa), PPARA (gene 5465) (UniProt Q07869); assay: ATG_PPARa_TRANS: Attagene TRANS-FACTORIAL HepG2 Assay for human Peroxisome Proliferator-activated Receptor alpha (PPARa) (AID 2283001; active = hit-call score of the fitted dose curve at least 0.9, where 1 is the maximum;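 for AC50: potency for gain of reporter signal over DMSO so agonist or activator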)
# human Peroxisome Proliferator-activated Receptor alpha (PPARa), PPARA (gene 5465), sequence (Q07869 whole entry, looked up, the tested form may be a part): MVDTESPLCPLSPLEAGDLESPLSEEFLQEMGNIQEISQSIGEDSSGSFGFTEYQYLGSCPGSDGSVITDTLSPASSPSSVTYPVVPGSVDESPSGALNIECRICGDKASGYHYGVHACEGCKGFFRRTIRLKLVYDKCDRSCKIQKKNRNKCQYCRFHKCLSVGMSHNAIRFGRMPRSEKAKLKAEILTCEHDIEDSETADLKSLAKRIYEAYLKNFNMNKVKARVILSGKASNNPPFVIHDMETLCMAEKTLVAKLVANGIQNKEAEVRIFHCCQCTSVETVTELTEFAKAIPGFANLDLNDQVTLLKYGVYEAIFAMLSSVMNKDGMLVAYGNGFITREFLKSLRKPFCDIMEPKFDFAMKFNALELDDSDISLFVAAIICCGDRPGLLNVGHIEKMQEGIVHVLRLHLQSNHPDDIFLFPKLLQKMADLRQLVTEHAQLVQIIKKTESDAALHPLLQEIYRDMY
# Outline: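 Read-out is fluorescence of reporter cDNA fragments resolved by capillary electrophoresis after RT-PCR. Human HepG2 liver cells carried transfected PPARa-Gal4 chimera and GAL4-UAS reporter units, treated 24 h; activity scored as increase over DMSO.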
# [7] = molecular target: human Peroxisome Proliferator-activated Receptor delta (PPARd), PPARD (gene 5467) (UniProt Q03181); assay: ATG_PPARd_TRANS: Attagene TRANS-FACTORIAL HepG2 Assay for human Peroxisome Proliferator-activated Receptor delta (PPARd) (AID 2283002; active = hit-call score of the fitted dose curve at least 0.9, where 1 is the maximum)
# human Peroxisome Proliferator-activated Receptor delta (PPARd), PPARD (gene 5467), sequence (Q03181 whole entry, looked up, the tested form may be a part): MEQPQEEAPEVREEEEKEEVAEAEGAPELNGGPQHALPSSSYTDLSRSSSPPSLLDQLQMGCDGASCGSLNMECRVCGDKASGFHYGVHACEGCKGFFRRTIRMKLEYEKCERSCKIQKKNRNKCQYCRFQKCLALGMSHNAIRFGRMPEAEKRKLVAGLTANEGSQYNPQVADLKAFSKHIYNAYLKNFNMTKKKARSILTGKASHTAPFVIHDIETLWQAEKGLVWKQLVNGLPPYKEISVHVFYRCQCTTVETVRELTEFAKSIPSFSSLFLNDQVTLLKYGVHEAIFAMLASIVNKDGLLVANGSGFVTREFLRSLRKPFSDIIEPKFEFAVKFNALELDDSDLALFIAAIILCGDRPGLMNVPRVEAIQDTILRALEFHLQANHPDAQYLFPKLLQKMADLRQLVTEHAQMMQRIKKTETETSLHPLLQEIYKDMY
# Outline: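 Read-out is induced reporter mRNA, quantified by RT-PCR with fluorescent labelling and capillary electrophoresis after 24 h dosing. Cells are HepG2 transiently carrying multiple GAL4-UAS reporter units driven by exogenous NR-GAL4 chimeras; DMSO serves as baseline.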
# [8] = molecular target: Peroxisome proliferator-activated receptor gamma (Homo sapiens) (UniProt P37231); assay: ATG_PPARg_TRANS: Attagene TRANS-FACTORIAL HepG2 Assay for human Peroxisome Proliferator-activated Receptor-gamma (PPARg) (AID 2283007; active = hit-call score of the fitted dose curve at least 0.9, where 1 is the maximum)
# Peroxisome proliferator-activated receptor gamma (Homo sapiens), sequence (P37231 whole entry, looked up, the tested form may be a part): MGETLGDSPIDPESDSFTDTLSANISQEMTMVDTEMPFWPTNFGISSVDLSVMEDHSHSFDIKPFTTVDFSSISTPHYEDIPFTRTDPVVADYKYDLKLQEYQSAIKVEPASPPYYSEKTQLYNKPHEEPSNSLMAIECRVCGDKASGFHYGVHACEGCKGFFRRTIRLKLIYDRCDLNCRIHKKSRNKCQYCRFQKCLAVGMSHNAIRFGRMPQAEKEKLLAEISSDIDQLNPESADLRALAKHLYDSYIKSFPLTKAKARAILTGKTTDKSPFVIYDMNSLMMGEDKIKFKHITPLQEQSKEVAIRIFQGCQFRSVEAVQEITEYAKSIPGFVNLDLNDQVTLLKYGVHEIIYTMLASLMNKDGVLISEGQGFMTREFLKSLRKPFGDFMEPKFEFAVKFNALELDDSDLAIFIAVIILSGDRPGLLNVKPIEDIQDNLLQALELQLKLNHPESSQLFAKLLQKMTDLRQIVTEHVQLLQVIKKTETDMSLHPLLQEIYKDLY
# Outline: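 Gain-of-signal endpoint relative to DMSO, derived from reporter mRNA levels quantified by RT-PCR and capillary electrophoresis. Cells were HepG2 transiently expressing a chimeric NR-Gal4 construct with GAL4-UAS reporters, exposed to chemicals for 24 h.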
# [9] = molecular target: Nuclear receptor subfamily 1 group I member 2 (Homo sapiens) (UniProt O75469); assay: ATG_PXR_TRANS: Attagene TRANS-FACTORIAL HepG2 Assay for human Pregnane X Receptor (PXR) (AID 2283008; active = hit-call score of the fitted dose curve at least 0.9, where 1 is the maximum)
# Nuclear receptor subfamily 1 group I member 2 (Homo sapiens), sequence (O75469 whole entry, looked up, the tested form may be a part): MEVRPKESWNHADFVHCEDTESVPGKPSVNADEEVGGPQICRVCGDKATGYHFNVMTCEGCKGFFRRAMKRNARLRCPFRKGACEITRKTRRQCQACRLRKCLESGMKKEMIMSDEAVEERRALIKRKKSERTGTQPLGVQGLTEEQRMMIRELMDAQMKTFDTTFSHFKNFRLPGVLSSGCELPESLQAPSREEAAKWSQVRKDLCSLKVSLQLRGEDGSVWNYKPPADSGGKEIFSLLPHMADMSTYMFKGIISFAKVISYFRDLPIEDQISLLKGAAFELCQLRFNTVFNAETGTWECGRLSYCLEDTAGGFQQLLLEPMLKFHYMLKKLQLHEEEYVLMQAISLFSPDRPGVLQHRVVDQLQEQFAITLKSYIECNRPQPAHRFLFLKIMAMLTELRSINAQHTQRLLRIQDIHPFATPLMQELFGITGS
# Outline: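 Read-out is fluorescence of labelled reporter cDNA fragments separated by capillary electrophoresis after RT-PCR and HpaI digestion. Source: HepG2 cells carrying PXR-GAL4/UAS reporter constructs, treated 24 h; activity fitted upward relative to DMSO.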
# [10] = molecular target: human RAR-related Orphan Receptor beta (RORb), RORB (gene 6096) (UniProt Q92753); assay: ATG_RORb_TRANS: Attagene TRANS-FACTORIAL HepG2 Assay for human RAR-related Orphan Receptor beta (RORb) (AID 2283010; active = hit-call score of the fitted dose curve at least 0.9, where 1 is the maximum)
# human RAR-related Orphan Receptor beta (RORb), RORB (gene 6096), sequence (Q92753 whole entry, looked up, the tested form may be a part): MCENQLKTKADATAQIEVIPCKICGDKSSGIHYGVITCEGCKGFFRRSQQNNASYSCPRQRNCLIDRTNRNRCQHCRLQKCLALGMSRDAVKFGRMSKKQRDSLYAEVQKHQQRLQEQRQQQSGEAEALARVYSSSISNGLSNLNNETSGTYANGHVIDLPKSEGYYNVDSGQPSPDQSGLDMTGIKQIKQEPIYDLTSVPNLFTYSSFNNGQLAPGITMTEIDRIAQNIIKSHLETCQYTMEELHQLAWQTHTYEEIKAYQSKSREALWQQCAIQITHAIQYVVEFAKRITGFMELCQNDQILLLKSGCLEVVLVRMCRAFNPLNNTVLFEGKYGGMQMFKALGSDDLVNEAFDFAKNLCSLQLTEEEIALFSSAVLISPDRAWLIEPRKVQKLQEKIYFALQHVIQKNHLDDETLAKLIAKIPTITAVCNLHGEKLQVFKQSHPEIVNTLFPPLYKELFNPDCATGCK
# Outline: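 HepG2 cells transiently transfected with GAL4-UAS reporter units expressing chimeric NR-Gal4 protein; reporter mRNA measured 24 h after dosing by RT-PCR, 6-FAM labelling and capillary electrophoresis. Gain-of-signal fitted relative to DMSO baseline.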
# [11] = ATG_NRF2_ARE_CIS: Attagene CIS-FACTORIAL HepG2 Assay for human Nuclear Factor Erythroid 2 Related Factor 2 (NFR2) response to Antioxidant Response Elements (ARE) (AID 2282992); details: HepG2 Attagene ARE/NRF2 reporter, transcription factor activity; actives raise or lower the signal
# Outline: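 Transient MRTU transfection of HepG2; 24 h compound exposure; TriZol RNA, RT with oligo(dT), PCR, 6-FAM primer extension, HpaI cut, CE. Bidirectional fit vs DMSO.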
# [12] = ATG_NFI_CIS: Attagene CIS-FACTORIAL HepG2 Assay for human Nuclear Factor I (NFI) (AID 2282989); details: HepG2 cis-regulatory reporter, NFI response element transcription; actives raise or lower the signal
# Outline: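 Cells: human liver HepG2, transiently transfected with promoter-regulated reporter transcription units. Exposure 24 h. Detection: fluorescent RT-PCR products separated by capillary electrophoresis, normalised to DMSO negative control.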
# [13] = BSK_3C_TissueFactor: BioMAP Diversity Plus: 3C Assay for Tissue Factor Biomarker Activity (AID 2282997); details: BioMAP 3C HUVEC, tissue factor biomarker readout; actives raise or lower the signal
# Outline: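 Human vascular primary cells (umbilical vein endothelium) received test chemical; Tissue Factor was determined by ELISA at 24 h, and both gain and loss of signal versus DMSO were fitted.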
# [14] = BSK_3C_uPAR: BioMAP Diversity Plus: 3C Assay for Urokinase-type plasminogen activator receptor (uPAR) Biomarker Activity (AID 2282998); details: BioMAP 3C HUVEC, uPAR biomarker ELISA; actives raise or lower the signal
# Outline: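 A multiplexed primary-cell system built on human umbilical vein endothelium was used, with chemical present for 24 h before reading. Cell-surface uPAR was detected by ELISA; signal change in either direction counted against DMSO.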
# [15] = BSK_4H_Eotaxin3: BioMAP Diversity Plus: 4H Assay for Eotaxin 3 Biomarker Activity (AID 2283000); details: primary human endothelial cells (HUVEC); actives raise or lower the signal;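 for outcome: CCL26 protein level quantified by ELISA in parallel with SRB cytotoxicity check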
# Outline: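 Readout is Eotaxin-3 (CCL26) level by ELISA in primary human umbilical vein endothelial cells harvested 24 h after chemical exposure; activity fitted in both directions against DMSO control.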
# [16] = read-out: Intercellular Adhesion Molecule 1 (ICAM1), ICAM1 (gene 3383); assay: BSK_3C_ICAM1: BioMAP Diversity Plus: 3C Assay for Intercellular Adhesion Molecule 1 (ICAM1) Biomarker Activity (AID 2283003); details: primary human endothelial cells (HUVEC); actives raise or lower the signal
# Outline: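 HUVEC primary cells stimulated under 3C conditions; ICAM1 measured by ELISA 24 h after compound dosing. Curves fitted bidirectionally against the DMSO baseline. Overt cytotoxicity checked by SRB staining of parallel cultures.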
# [17] = molecular target: Retinoic acid receptor alpha (Homo sapiens) (UniProt P10276); assay: ATG_RARa_TRANS: Attagene TRANS-FACTORIAL HepG2 Assay for human Retinoic Acid Receptor alpha (RARa) (AID 2283005; active = hit-call score of the fitted dose curve at least 0.9, where 1 is the maximum)
# Retinoic acid receptor alpha (Homo sapiens), sequence (P10276 whole entry, looked up, the tested form may be a part): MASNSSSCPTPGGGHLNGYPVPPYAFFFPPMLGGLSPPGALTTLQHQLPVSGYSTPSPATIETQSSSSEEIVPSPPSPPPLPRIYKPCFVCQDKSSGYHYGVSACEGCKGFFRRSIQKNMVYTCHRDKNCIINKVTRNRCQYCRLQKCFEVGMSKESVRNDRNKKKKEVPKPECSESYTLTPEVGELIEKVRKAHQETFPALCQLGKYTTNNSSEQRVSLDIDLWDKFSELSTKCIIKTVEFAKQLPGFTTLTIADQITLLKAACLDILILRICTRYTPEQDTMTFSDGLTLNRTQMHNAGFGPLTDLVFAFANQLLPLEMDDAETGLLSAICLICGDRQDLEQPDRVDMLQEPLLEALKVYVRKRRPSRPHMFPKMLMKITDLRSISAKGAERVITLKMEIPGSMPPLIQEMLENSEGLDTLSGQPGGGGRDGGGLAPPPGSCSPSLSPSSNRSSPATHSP
# Outline: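 Reporter transcripts, measured by RT-PCR with fluorescent labeling and capillary electrophoresis after 24 h dosing, reflect activity of an exogenous human RARa–GAL4 fusion in transiently transfected HepG2. Fitted for increase relative to DMSO.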
# [18] = BSK_3C_Proliferation: Cell Proliferation Assessment in the BioMAP Diversity Plus: 3C Assay (AID 2283006); details: primary human endothelial cells (HUVEC);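 for AC50: potency may reflect either rise or fall in cell number versus DMSO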
# Outline: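 Subconfluent HUVEC (3C system) cultured with chemical; relative cell number read at 48 h by sulforhodamine B total-protein staining (0.1% SRB after 10% TCA fixation, 560 nm). Bidirectional fit relative to DMSO.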
# [19] = molecular target: human Retinoic Acid Receptor gamma (RARg), RARG (gene 5916) (UniProt P13631); assay: ATG_RARg_TRANS: Attagene TRANS-FACTORIAL HepG2 Assay for human Retinoic Acid Receptor gamma (RARg) (AID 2283009; active = hit-call score of the fitted dose curve at least 0.9, where 1 is the maximum)
# human Retinoic Acid Receptor gamma (RARg), RARG (gene 5916), sequence (P13631 whole entry, looked up, the tested form may be a part): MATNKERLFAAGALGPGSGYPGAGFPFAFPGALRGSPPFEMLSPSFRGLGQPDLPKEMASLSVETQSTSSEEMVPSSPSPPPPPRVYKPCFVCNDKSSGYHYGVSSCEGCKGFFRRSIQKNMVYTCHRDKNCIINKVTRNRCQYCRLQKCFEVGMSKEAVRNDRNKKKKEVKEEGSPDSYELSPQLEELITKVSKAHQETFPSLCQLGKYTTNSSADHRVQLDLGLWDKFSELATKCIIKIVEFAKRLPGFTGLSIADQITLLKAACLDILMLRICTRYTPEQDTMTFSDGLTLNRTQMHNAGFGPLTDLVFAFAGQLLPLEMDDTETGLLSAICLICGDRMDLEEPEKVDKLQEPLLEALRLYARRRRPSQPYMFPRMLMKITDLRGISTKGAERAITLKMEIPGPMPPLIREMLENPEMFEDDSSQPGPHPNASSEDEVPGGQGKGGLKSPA
# Outline: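 HepG2 transiently transfected with GAL4-UAS reporter units and chimeric NR-Gal4 constructs; 24 h compound exposure. Reporter mRNA quantified by RT-PCR, FAM labeling, HpaI digestion and capillary electrophoresis; gain-of-signal versus DMSO.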
compound,measurement,setting,value
CC(C)N1C(=O)c2ccccc2C1=O,outcome,[1],inactive
same,outcome,[2],inactive
same,outcome,[3],inactive
same,outcome,[4],inactive
same,outcome,[5],inactive
same,outcome,[6],inactive
same,outcome,[7],inactive
same,outcome,[8],inactive
same,outcome,[9],inactive
same,outcome,[10],inactive
CC(CO)(CO)[N+](=O)[O-],outcome,[1],inactive
same,outcome,[2],inactive
same,outcome,[11],inactive
same,outcome,[7],inactive
same,outcome,[9],inactive
CC1=CCC(C(C)(C)O)CC1 (configuration not stated),outcome,[1],inactive
same,outcome,[2],inactive
same,outcome,[3],inactive
same,outcome,[4],inactive
same,outcome,[5],inactive
same,outcome,[6],inactive
same,outcome,[9],inactive
same,outcome,[10],inactive
C[C@]12CC[C@@H]3c4ccc(O)cc4CC[C@H]3[C@@H]1CC[C@@H]2O,AC50,[12],146 µM (active)
same,outcome,[12],inactive
same,outcome,[2],inactive
same,outcome,[11],inactive
same,outcome,[4],inactive
same,AC50,[5],19.8 µM (active) and 21.3 µM (active) and 12.8 µM (active)
same,outcome,[5],inactive
same,AC50,[13],20 µM (active)
same,AC50,[14],11.9 µM (active)
same,AC50,[15],20 µM (active)
same,outcome,[6],inactive
same,outcome,[7],inactive
same,outcome,[16],inactive
same,outcome,[17],inactive
same,AC50,[18],8.41 µM (active)
same,AC50,[9],5.7 µM (active) and 3.83 µM (active) and 4.54 µM (active)
same,outcome,[9],inactive
same,outcome,[19],inactive
same,outcome,[10],inactive
c1ccc(OCCOc2ccccc2)cc1,outcome,[12],inactive
same,outcome,[2],inactive
same,outcome,[3],inactive
same,outcome,[11],inactive
same,outcome,[4],inactive
same,outcome,[5],inactive
same,AC50,[13],1.24 µM (active) and 1.4 µM (active)
same,outcome,[14],inactive
same,outcome,[15],inactive
same,outcome,[7],inactive
same,outcome,[16],inactive
same,outcome,[18],inactive
same,outcome,[10],inactive
CC1=CC[C@@H](C(C)(C)O)CC1,outcome,[1],inactive
same,outcome,[2],inactive
same,outcome,[3],inactive
same,outcome,[5],inactive
same,outcome,[6],inactive
same,outcome,[7],inactive
same,outcome,[8],inactive
same,outcome,[10],inactive
O=C1OCc2ccccc21,outcome,[12],inactive
same,outcome,[2],inactive
same,outcome,[3],inactive
same,outcome,[11],inactive
same,outcome,[4],inactive
same,outcome,[5],inactive
same,outcome,[7],inactive
CC(C)(O)CCc1ccccc1,outcome,[1],inactive
same,outcome,[2],inactive
same,outcome,[3],inactive
same,outcome,[4],inactive
same,outcome,[5],inactive
same,outcome,[7],inactive
same,outcome,[8],inactive
same,outcome,[9],inactive
same,outcome,[10],inactive
N=C1N=C(N)c2ccccc21,outcome,[1],inactive
same,outcome,[2],inactive
same,outcome,[4],inactive
same,outcome,[5],inactive
same,AC50,[6],173 µM (active)
same,outcome,[8],inactive
same,AC50,[9],47.5 µM (active)
same,outcome,[10],inactive
CN(C)C,outcome,[1],inactive
same,outcome,[11],inactive
same,outcome,[4],inactive
same,outcome,[5],inactive
same,outcome,[10],inactive
CC(C)C(=O)c1ccccc1,outcome,[12],inactive
same,outcome,[2],inactive
same,outcome,[3],inactive
same,outcome,[11],inactive
same,outcome,[4],inactive
same,outcome,[5],inactive
same,outcome,[17],inactive
same,outcome,[9],inactive
same,outcome,[19],inactive
same,outcome,[10],inactive
